Among the data in PubChem BioAssay (NCI) are growth values, retold here.

Where “and” joins values, the source holds several entries; their conditions need not be identical. Equal entries are not always repeated. This is part of a sample that, as a whole, favours compounds with a hit. Of some 83,000 tested, about 20% had one in any assay.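 Note: values are percent growth. 100 is the growth of untreated cells, values between 100 and 0 indicate rising inhibition; between -100 and 0 indicates cell death.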 Calls of active or inactive are those of the source. The calls were made as follows: active = growth percent below 10; inactive = the rest.

This assay deals with MCF7 breast. Description: NCI-60 one-dose screen, 48 h (100 = growth as untreated, 0 = no growth, -100 = all killed). Conditions: 10 µM unless noted.
Take `COc1cc([C@H]2OC[C@H]3[C@@H]2CO[C@@H]3c2cc(OC)c3c(c2)OCO3)cc(OC)c1OC`: the growth is 18.5% [100 µM] (inactive) and 2.61% [100 µM] (active). With `CNc1nc2c(C)ccc3[nH]c(N(C)C)nc3c-2n1` the figure was 8.99% [100 µM] (active) and 1.25% [100 µM] (active); with `CC1OC23CCCCC2C(C#N)(C#N)C1(C#N)C(=N)O3` (centres undefined), -34% [100 µM] (active). In the case of `CC(C)=CCc1c(OC(=O)c2c(C)cc(O)cc2O)cc(CO)c(CO)c1O`, the growth is -58.6% [100 µM] (active) and -100% [100 µM] (active).
